Among the data in PubChem BioAssay (NCI) are growth values, retold here.

Each structure is given as a SMILES string. This is part of a sample that, as a whole, favours compounds with a hit. Of some 83,000 tested, about 20% had one in any assay.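 Single-dose data. Exposure time 48 hours. Values below 10 considered active.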 Values without a mark were called inactive. Active and inactive are the calls of the source.

What all share (test): NCI-60 one-dose screen, 48 h (100 = growth as untreated, 0 = no growth, -100 = all killed)
Common to all, as to details: 10 µM unless noted

The subject of experiment [1] is SR leukemia.
The subject of experiment [2] is RPMI-8226 leukemia.
Experiment [3] has as its system OVCAR-5 ovarian.
The subject of experiment [4] is OVCAR-4 ovarian.
The test system of experiment [5] is SK-OV-3 ovarian.
Experiment [6] has as its system OVCAR-3 ovarian.
Experiment [7] relates to HS 578T breast.
Experiment [8] concerns NCI/ADR-RES ovarian.
The test system of experiment [9] is OVCAR-8 ovarian.
The subject of experiment [10] is IGROV1 ovarian.

Regarding `O=C(N/N=C/c1ccc(F)cc1)c1ccccc1Nc1cccc(C(F)(F)F)c1`, the growth in experiment [1] is 24%; in experiment [2], 93.1%; in [3], 104%; in experiment [4] it was 84.4%; in experiment [5], 94.6%; in experiment [6], 81.3%. For the same molecule, the growth in experiment [7] was 112%; in experiment [8], 107%.
For the molecule `COc1cc(OC)cc(C2C3=C(COC3=O)Nc3cc(OC)ccc32)c1` (centres undefined), the growth in [1] is 8.35% (active); in experiment [9], 8.63% (active); in experiment [3], 39.5%; in experiment [4], 49.4%; in experiment [5], -3.6% (active); in experiment [10], 42.2%. For the same molecule, the growth is -50% (active) in [6], 68.1% in experiment [7] and -18.6% (active) in experiment [8].
For `C=C(C)[C@@H]1CC[C@]2(C(=O)NCC(=O)OC)CC[C@]3(C)[C@H](CC[C@@H]4[C@@]5(C)Cc6c([nH]c7ccccc67)C(C)(C)[C@@H]5CC[C@]43C)[C@@H]12`, the growth is 47% in [1]; 85.4% in [9]; 100% in [3]; 66.5% in [4]; 84.5% in [5]; 85.1% in experiment [10]. Further, the growth was 64.6% in experiment [6], 95% in experiment [7] and 91% in [8].
On to `O=C(O)C(/C=C/c1ccco1)=N\Nc1nc(-c2ccc(Cl)cc2)cs1`, for which the growth in [1] is 41.5%; in [9] it was 36.6%; in experiment [3] it was 98.9%; in experiment [4], 43.1%; in experiment [5], 70.9%; in experiment [10], -10% (active). Besides, the results for the growth in experiment [6], in [7] and in experiment [8] were -4.27% (active), 77.3% and 12.5%, respectively.
Regarding `Cc1c(C(=O)NO)sc2ncnc(Nc3ccc(NC(=S)Nc4ccccc4)cc3)c12`, the growth is 110% in experiment [1]; 103% in experiment [9]; 103% in [3]; 105% in experiment [4]; 121% in [5]; 112% in experiment [10]. Moreover, the growth in experiment [6] is 111%; in experiment [7], 105%; in experiment [8] it was 99.6%.
On to `COc1ccc(Cn2nc(-c3ccccc3)c3c2CCc2cnoc2-3)cc1`, for which the growth in experiment [1] is 36%; in experiment [9], 80.8%; in [3], 102%; in [4], 72.1%; in experiment [5], 83.1%; in experiment [10], 86%. Also, the results for the growth in [6], in experiment [7] and in experiment [8] were 87.4%, 90.7% and 66.7%, respectively.
`COC(=O)N[C@H]1CCc2cc(OC)c(OC)c(OC)c2-c2ccc(SC)c(=O)cc21`: the growth in experiment [1] is 3.05% (active); in experiment [9], 9.33% (active); in experiment [3] it was 9.44% (active); in experiment [4], 39.8%; in experiment [5] it was 24.6%; in experiment [10], 19.9%. For the same molecule, the growth in experiment [6] is -20.6% (active); in experiment [7], 2.61% (active); in [8] it was -22% (active).
Take `Cc1cc(C)n(Nc2nc3ccccc3[nH]c2=O)c(=O)c1C#N`: the growth in experiment [1] is 82.5%; in experiment [9], 97.7%; in experiment [3], 99.7%; in experiment [4], 93.4%; in [5], 96.9%; in [10] it was 94.8%. In addition, the values for the growth in experiment [6], in experiment [7] and in [8] were 101%, 92.7% and 101%, respectively.
Consider `C=C(C)[C@@H]1CC[C@]2(C(=O)NCCCN(CCC#N)CCC#N)CC[C@]3(C)[C@H](CC[C@@H]4[C@@]5(C)CCC(=O)C(C)(C)[C@@H]5CC[C@]43C)[C@@H]12`, for which the growth in experiment [1] was 108%; in [9], 97.9%; in experiment [3], 103%; in experiment [4], 92.6%; in [5], 93%; in experiment [10], 102%. In addition, the growth was 107% in experiment [6], 96.3% in experiment [7] and 103% in experiment [8].
As for `COc1ccc(Cn2nc3c(c2-c2cc(OC)c(OC)c(OC)c2)-c2oncc2CC3)cc1`, the growth in experiment [1] is 25.5%; in experiment [9] it was 107%; in [3] it was 88%; in [4] it was 86.8%; in experiment [5], 94.7%; in [10], 81.8%. Besides, the growth was 98% in experiment [6], 116% in [7] and 65.9% in experiment [8].
As for `COc1ccc(Cn2nc(-c3cc(OC)c(OC)c(OC)c3)c3c2CCc2cnoc2-3)cc1OC`, the growth is 1.81% (active) in experiment [1]; 79% in experiment [9]; 89.9% in [3]; 70.7% in [4]; 47% in [5]; 63.4% in experiment [10]. The growth in experiment [6] was 39.7%; in experiment [7], 72.5%; in experiment [8] it was 26.1%.
Take `COc1cccc2c1C(=O)c1c(O)c3c(c(O)c1C2=O)C[C@@](O)(C(=O)CO)C[C@@H]3O[C@H]1C[C@H](N)[C@@H](O)[C@H](C)O1`: the growth is -2.27% (active) in experiment [1]; 6.05% (active) in [2]; 15.2% in experiment [3]; 7.72% (active) in [4]; 7.22% (active) in experiment [5]; -0.462% (active) in [6]. Further, the results for the growth in experiment [7] and in experiment [8] were -18.2% (active) and 70.5%, respectively.
With `CCCCCCOc1ccc(C(=N)N(CCCC)CCCC)c2ccccc12`, the growth is -46.9% (active) in experiment [1]; -41.2% (active) in [2]; -96.4% (active) in experiment [4]; -96.4% (active) in experiment [5]; -94.2% (active) in experiment [6]; -13.9% (active) in experiment [7]. The growth in experiment [8] is -95.3% (active).
As for `CC(Oc1ccc(C(=O)NS(=O)(=O)C(C)(C)C)cc1C(F)(F)F)c1ccc(Oc2ccccc2)cn1` (centres undefined), the growth is 25.9% in experiment [1]; 94.8% in experiment [2]; 101% in [3]; 93.1% in experiment [4]; 104% in [5]; 8.07% (active) in [6]. Also, the growth in [7] was 60.4%; in experiment [8], 83%.
As for `COc1ccc2c(Nc3ccc(NS(C)(=O)=O)cc3)c3ccccc3nc2c1`, the growth in [1] was -11.6% (active); in experiment [2] it was 1.1% (active); in experiment [3] it was 4.43% (active); in experiment [4], 11.8%; in experiment [10], 3.52% (active); in experiment [6], -22.3% (active). Moreover, the growth in experiment [7] is -17.1% (active); in [8], 32.7%.
